{"source": "PubChem BioAssay AID504833", "about": "(Johns Hopkins Ion Channel Center, 2011)", "note": "About 2,200 (88%) of roughly 2,500 compounds were called active. So high a share suggests a set chosen from earlier hits. The list is a sample of the results. Unmarked numbers belong to inactive results.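 Rule for the calls: active = primary screen active, with duplicate mean activation above negative control mean plus 3 SD (cut at about 11% in these data); inactive = the rest.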"}
{"target": "High affinity choline transporter 1 (Homo sapiens) (UniProt Q9GZV3)", "sequence (Q9GZV3 whole entry, looked up)": "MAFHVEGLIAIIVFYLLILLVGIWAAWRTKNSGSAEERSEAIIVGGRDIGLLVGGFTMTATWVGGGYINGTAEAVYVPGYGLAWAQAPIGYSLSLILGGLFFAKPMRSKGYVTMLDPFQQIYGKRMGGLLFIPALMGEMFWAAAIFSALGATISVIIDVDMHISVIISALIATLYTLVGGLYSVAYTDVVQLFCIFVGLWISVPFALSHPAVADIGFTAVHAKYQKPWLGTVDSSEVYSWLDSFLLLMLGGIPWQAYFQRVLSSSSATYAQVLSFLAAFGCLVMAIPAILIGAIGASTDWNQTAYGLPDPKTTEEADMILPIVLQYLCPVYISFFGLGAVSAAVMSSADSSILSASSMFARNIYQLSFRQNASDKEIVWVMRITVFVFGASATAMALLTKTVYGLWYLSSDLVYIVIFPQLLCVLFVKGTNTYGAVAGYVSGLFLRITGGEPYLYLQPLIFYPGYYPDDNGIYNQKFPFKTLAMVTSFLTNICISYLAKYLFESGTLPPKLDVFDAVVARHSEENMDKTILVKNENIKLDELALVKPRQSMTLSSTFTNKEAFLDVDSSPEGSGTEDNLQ", "test": "CHT activators, confirmation, cell-based, membrane potential dye, duplicate (AID 504833)", "conditions": "CHT-expressing cells, membrane potential dye fluorescence (FDSS); at 10 µM; hits give high values; % of choline EC20–EC90 response window; HEK293 expressing CHT LV-AA mutant; choline added at its EC20"}
{"smiles": "Cc1cc(=O)oc2c(C)c(OC(C)C(=O)NC3CCN(Cc4ccccc4)CC3)ccc12", "note": "(configuration not stated)", "activation": "56.9% (active)"}
{"smiles": "COc1ccccc1NC(=O)CSc1nnc(-c2ccoc2C)n1CCc1ccccc1", "activation": "3.73%"}
{"smiles": "CCn1c(/C=C/Nc2ccccc2)[n+](CC)c2ccc(C(=O)OCC(F)(F)F)cc21", "activation": "68.4% (active)"}
{"smiles": "C[C@]1(C(=O)NCCc2c[nH]c3ccccc23)C=C[C@@H](Cc2ccccc2)N1C(=O)c1ccccc1", "activation": "10.8% (active)"}
{"smiles": "CCN1CCCC1CNC(=O)c1cc2c(=O)n(C)c3ccccc3c2n1C", "note": "(configuration not stated)", "activation": "44.7% (active)"}
{"smiles": "Cn1c(=O)n(Cc2ccco2)c(=N)c2c3c(sc21)CCCC3", "activation": "30.6% (active)"}
{"smiles": "CC1(C)Cc2c(sc3nc4n(c(=N)c23)CCCCC4)CO1", "activation": "40.2% (active)"}
{"smiles": "CC(=O)c1ccccc1OCc1ccc(C(=O)c2ccccc2)cc1", "activation": "25% (active)"}
{"smiles": "Cc1nnc(-c2ccc(Oc3ccc(C)c(C)c3)c([N+](=O)[O-])c2)o1", "activation": "15% (active)"}
{"smiles": "Clc1ccc(C[n+]2cc(-c3ccc(Cl)cc3)n3c2CCC3)cc1", "activation": "57.3% (active)"}
{"smiles": "CCN1C(=NCCc2cccnc2)N[C@@H](c2ccccc2)[C@H](C(=O)OC)[C@H]1C", "activation": "14% (active)"}
{"smiles": "COc1ccccc1NC(=O)CN(c1ccccc1OC)S(=O)(=O)c1ccccc1", "activation": "12% (active)"}
{"smiles": "CCn1cc(S(=O)(=O)c2cccc(C)c2)c(=O)c2cc(F)c(N3CCN(C)CC3)cc21", "activation": "52.5% (active)"}
{"smiles": "Nc1scc[n+]1Cc1cccc2cccnc12", "activation": "42.7% (active)"}
{"smiles": "CCOc1ccc(C2c3[nH]c4ccccc4c3CCN2Cc2cccn2-c2ncccn2)cc1", "note": "(configuration not stated)", "activation": "17.1% (active)"}
{"smiles": "O=C(C1=C(O)C(=O)N(Cc2ccccc2)C1c1ccco1)c1ccco1", "note": "(configuration not stated)", "activation": "9.6%"}
{"smiles": "O=C(COC(=O)C1CCN(S(=O)(=O)c2ccc3c(c2)OCCO3)CC1)Nc1ccccc1OC(F)F", "activation": "4.44%"}
{"smiles": "N#C/C(=C\\c1ccc(-c2cccc([N+](=O)[O-])c2)o1)C(=O)NCCN1CCOCC1", "activation": "15.6% (active)"}
{"smiles": "N#Cc1ccc(/C=C2\\CCn3c2nc2cc(C(=O)O)ccc2c3=O)cc1", "activation": "48.6% (active)"}
{"smiles": "COc1ccc(CC2c3cc(OC)c(OC)cc3CC[N+]2(C)CCC(=O)OCCCCCOC(=O)CC[N+]2(C)CCc3cc(OC)c(OC)cc3C2Cc2ccc(OC)c(OC)c2)cc1OC", "note": "(configuration not stated)", "activation": "35.7% (active)"}
{"smiles": "CC(Nc1nc(N2CCN(CCO)CC2)nc2ccccc12)c1ccccc1", "note": "(configuration not stated)", "activation": "24.3% (active)"}
{"smiles": "COc1ccc(C(O)(C2CCCCC2)C(CN2CCCC2)c2ccccc2)cc1", "note": "(configuration not stated)", "activation": "35.9% (active)"}
{"smiles": "CN(C)c1cc(N)c2ccccc2n1", "note": "(tested in a mixture with another compound)", "activation": "67.2% (active)"}
{"smiles": "CC(C)(C)Nc1nc(-c2ccccn2)nc2ccccc12", "activation": "57.4% (active)"}
{"smiles": "COc1cc2nc(N3CCN(C(=O)[C@@H]4CCCO4)CC3)nc(N)c2cc1OC", "activation": "43% (active)"}
{"smiles": "Cn1c(=O)n(C)c2cc(C(=O)Nc3ccc4c(c3)OCO4)ccc21", "activation": "43.2% (active)"}
{"smiles": "O=C(NCCC1=CCCCC1)C1CCN(Cc2cnn(-c3ccccc3)c2-n2cccc2)CC1", "activation": "29.7% (active)"}
{"smiles": "O=[N+]([O-])c1ccc(N2CCNCC2)cc1NCc1cccnc1", "activation": "52.9% (active)"}
{"smiles": "Cc1ccc(C(=O)C[n+]2cc(-c3ccccc3)n3c2CCCCC3)cc1", "activation": "43.1% (active)"}
{"smiles": "CCN1/C(=C/c2ccc3ccc(C)cc3[n+]2CC)Sc2ccccc21", "activation": "3.38%"}
{"smiles": "Cc1ccc(-n2c(SCC(=O)N3c4ccccc4Sc4ccccc43)nnc2-c2ccncc2)cc1", "activation": "21.6% (active)"}
{"smiles": "Cc1ccc(C(=O)c2ccc(N3CCN(C)CC3)c([N+](=O)[O-])c2)cc1", "activation": "9.27%"}
{"smiles": "CCN1CCN(c2ccc([N+](=O)[O-])cc2C(=O)c2ccc(Cl)cc2)CC1", "activation": "50.4% (active)"}
{"smiles": "CN(C)c1cc[n+](Cc2ccccc2)cc1", "activation": "50.2% (active)"}
{"smiles": "N=c1c2c3c(sc2ncn1CCCN1CCOCC1)CCCCC3", "activation": "72.9% (active)"}
{"smiles": "N=c1c2c3c(sc2ncn1N)CCCCC3", "activation": "42.9% (active)"}
{"smiles": "COc1ccc([N+](=O)[O-])cc1N(CC(O)CN(CC(C)C)CC(C)C)S(=O)(=O)c1ccc(C)cc1", "note": "(configuration not stated)", "activation": "37.9% (active)"}
{"smiles": "Cc1nc2ccccc2c2oc(C(=O)NCCCN3CCC(C)CC3)cc12", "activation": "13.8% (active)"}
{"smiles": "O=C(c1ccccc1F)N(Cc1ccccc1)Cc1ccccc1", "activation": "34.5% (active)"}
{"smiles": "CCN(CC)CCCNC(=O)c1cn(C)c2ccc(S(=O)(=O)N(C)C3CCCCC3)cc2c1=O", "activation": "32.9% (active)"}
{"smiles": "CCN(CC)CCC(c1cc(OC)c(OC)c(OC)c1)c1c(OC)cc(OC)c2c(-c3ccccc3)cc(=O)oc12", "note": "(configuration not stated)", "activation": "27.1% (active)"}
{"smiles": "COc1ccc(Nc2cc(C)nc(-n3nc(C)cc3C)n2)cc1", "activation": "12.6% (active)"}
{"smiles": "O=Cc1ccc(OCc2cn3ccccc3n2)cc1", "activation": "38.8% (active)"}
{"smiles": "Cc1cc2c(cc1C)[n+](C)cn2CC(O)COCC1CC=CCC1", "note": "(configuration not stated)", "activation": "80.5% (active)"}
{"smiles": "COc1ccccc1NC(=O)C1=C(C)Nc2nc3ccccc3n2C1c1cccs1", "note": "(configuration not stated)", "activation": "17.7% (active)"}
{"smiles": "Cc1cc(=O)oc2cc(OCCC[n+]3ccccc3)ccc12", "activation": "61.4% (active)"}
{"smiles": "O=C(CCC1CCN(C(=O)c2cccc(Cl)c2F)CC1)Nc1ccccc1", "activation": "24.5% (active)"}
